Consider 9 compounds from PubChem BioAssay (NCI).

Where “and” joins values, the source holds several entries; their conditions need not be identical. Equal values may be shown once. The panel holds about 79,000 compounds, 15% with a hit somewhere; the sample as a whole holds those more often. More than one record can exist for a structure, and the calls need not agree. Calls of active or inactive are those of the source. Cut-off read from the data, not from the text of the source: active = growth inhibition above about 70%; inactive = the rest.

Assay [1] can be described thus: NCI Yeast Anticancer Drug Screen. Data for the rad50 strain (AID 155).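 Note: 0% = growth of vehicle-only cultures of the same strain.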 The conditions noted are these: S. cerevisiae rad50 strain growth inhibition, stronger effect = higher value. The essentials:
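Readout: growth inhibition relative to vehicle-treated cultures. Compound exposure was carried out in a genetically defined yeast strain deficient in DNA damage repair.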

Assay [2] is described as follows: NCI Yeast Anticancer Drug Screen. Data for the mec2-1 strain (AID 157). The conditions noted are these: S. cerevisiae mec2-1 strain, stronger effect = higher value. The essentials:
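Strain: mec2-1 (DNA repair/cell cycle alteration). Compound exposure, then growth measured; inhibition expressed relative to vehicle.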

The nature of assay [3]: NCI Yeast Anticancer Drug Screen. Data for the sgs1 mgt1 strain (AID 161).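 Note: 0% = growth of cultures given vehicle only.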 The conditions noted are these: S. cerevisiae sgs1 mgt1 strain, stronger effect = higher value. The essentials:
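Read-out: growth inhibition vs vehicle controls. Cells: mutant yeast strain deficient in DNA damage repair.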

A short description of assay [4]: NCI Yeast Anticancer Drug Screen. Data for the cln2 rad14 strain (AID 165).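 Note: 0% = growth equal to vehicle treated cultures.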 Particulars: S. cerevisiae cln2 rad14 strain, stronger effect = higher value. In short, it runs like this:
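Compounds are applied to the cln2 rad14 yeast strain, and growth is then compared with that of vehicle-treated cultures to give inhibition.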

Assay [5] is described as follows: NCI Yeast Anticancer Drug Screen. Data for the bub3 strain (AID 167). The conditions noted are these: S. cerevisiae bub3 mutant strain, stronger effect = higher value. In short, it runs like this: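 Readout: yeast growth inhibition, expressed relative to vehicle-only wells. The test organism is a mutant strain from a panel with lesions in DNA repair or checkpoint genes.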

Assay [6] can be described thus: NCI Yeast Anticancer Drug Screen. Data for the mlh1 rad18 strain (AID 175). The conditions noted are these: S. cerevisiae mlh1 rad18 strain growth inhibition, stronger effect = higher value. In short, it runs like this:
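Read-out is yeast growth inhibition, calculated against vehicle-only controls. The compound was applied to a strain engineered with DNA damage repair alterations.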

Where [7] appears, read: at 5.0 µM (retest, dose inferred, filed as 0.5).
The mark [8] stands for this setting: at 50.0 µM (retest, dose inferred, filed as 5.0).

On to `ClC1=C(Cl)C2(Cl)C3CC4OC4C=CC3C1(Cl)C2(Cl)Cl` (configuration not stated), for which the growth inhibition was 7% (inactive) and 4% (inactive) in assay [1] (setting [7]); 93% (active) and 96% (active) in assay [1] (setting [8]); 96.3% (active) and 39.2% (inactive) in assay [1] (at 50.0 µM); 12% (inactive) and 5% (inactive) in assay [2] (setting [7]); 97% (active) and 98% (active) in assay [2] (setting [8]); 97.3% (active) and 39% (inactive) in assay [2] (at 50.0 µM). The growth inhibition was 10% (inactive) and 3% (inactive) in assay [3] (setting [7]); 96% (active) and 98% (active) in assay [3] (setting [8]); 96.8% (active) and 73.6% (active) in assay [3] (at 50.0 µM); 0% (inactive) in assay [4] (setting [7]); 96% (active) in assay [4] (setting [8]); 95.3% (active) and 47.4% (inactive) in assay [4] (at 50.0 µM). The growth inhibition in assay [5] (setting [7]) is 2% (inactive) and 5% (inactive); in assay [5] (setting [8]), 96% (active) and 97% (active); in assay [5] (at 50.0 µM), 97.1% (active) and 26.6% (inactive); in assay [6] (setting [7]) it was 8% (inactive) and 2% (inactive); in assay [6] (setting [8]), 96% (active); in assay [6] (at 50.0 µM) it was 95.3% (active) and 60.9% (inactive).

Regarding `CC(C)NCC(O)c1ccccc1Cl` (configuration not stated), the growth inhibition in assay [1] (setting [7]) is 3% (inactive); in assay [1] (setting [8]), 2% (inactive); in assay [1] (at 50.0 µM) it was 5.4% (inactive); in assay [2] (setting [7]) it was 2% (inactive); in assay [2] (setting [8]), -2% (inactive); in assay [2] (at 50.0 µM), -11.3% (inactive). For the same compound, the growth inhibition in assay [3] (setting [7]) is 0% (inactive); in assay [3] (setting [8]) it was 3% (inactive); in assay [3] (at 50.0 µM), -3.35% (inactive); in assay [4] (setting [7]) it was 0% (inactive); in assay [4] (setting [8]) it was -2% (inactive); in assay [4] (at 50.0 µM), 32.9% (inactive). Further, the growth inhibition in assay [5] (setting [7]) was -2% (inactive); in assay [5] (setting [8]), -4% (inactive); in assay [5] (at 50.0 µM) it was -6.2% (inactive); in assay [6] (setting [7]), 8% (inactive); in assay [6] (setting [8]), 3% (inactive); in assay [6] (at 50.0 µM), 14.1% (inactive).

For `C=CCN(CC=C)CC(C(C)=O)C(c1ccccc1)c1c(O)c2ccccc2oc1=O` (configuration not stated), the growth inhibition is 32% (inactive) in assay [1] (setting [7]); 32% (inactive) in assay [1] (setting [8]); 85.3% (active) in assay [1] (at 50.0 µM); 28% (inactive) in assay [2] (setting [7]); 28% (inactive) in assay [2] (setting [8]); 74.2% (active) in assay [2] (at 50.0 µM). Moreover, the growth inhibition in assay [3] (setting [7]) is 23% (inactive); in assay [3] (setting [8]), 23% (inactive); in assay [3] (at 50.0 µM) it was 84.2% (active); in assay [4] (setting [7]) it was 13% (inactive); in assay [4] (setting [8]), 13% (inactive); in assay [4] (at 50.0 µM), 81.2% (active). The growth inhibition is 27% (inactive) in assay [5] (setting [7]); 27% (inactive) in assay [5] (setting [8]); 78.8% (active) in assay [5] (at 50.0 µM); 32% (inactive) in assay [6] (setting [7]); 32% (inactive) in assay [6] (setting [8]); 80.2% (active) in assay [6] (at 50.0 µM).

`Oc1cccc2cccnc12` (tested in a mixture with another compound): the growth inhibition was -6% (inactive) in assay [1] (setting [7]); 2% (inactive) in assay [1] (setting [8]); 73.5% (active) in assay [1] (at 50.0 µM); -5% (inactive) in assay [2] (setting [7]); -6% (inactive) in assay [2] (setting [8]); 83.8% (active) in assay [2] (at 50.0 µM). The growth inhibition in assay [3] (setting [7]) was -4% (inactive); in assay [3] (setting [8]) it was 2% (inactive); in assay [3] (at 50.0 µM), 64% (inactive); in assay [4] (setting [7]), -6% (inactive); in assay [4] (setting [8]), -10% (inactive); in assay [4] (at 50.0 µM), -20.8% (inactive). For the same compound, the growth inhibition is -5% (inactive) in assay [5] (setting [7]); -4% (inactive) in assay [5] (setting [8]); 89.8% (active) in assay [5] (at 50.0 µM); 0% (inactive) in assay [6] (setting [7]); -15% (inactive) in assay [6] (setting [8]); 85.5% (active) in assay [6] (at 50.0 µM).

For the compound `COC12[C@@H]3N[C@@H]3CN1C1=C(C(=O)C(NCCSSCCNC3=C(C)C(=O)C4=C(C3=O)C(COC(N)=O)[C@]3(OC)C5N[C@@H]5CN43)=C(C)C1=O)[C@@H]2COC(N)=O` (some centres not stated), the growth inhibition is 35% (inactive) in assay [1] (setting [7]); 73% (active) in assay [1] (setting [8]); 63.1% (inactive) in assay [1] (at 50.0 µM); 18% (inactive) in assay [2] (setting [7]); 82% (active) in assay [2] (setting [8]); 49% (inactive) in assay [2] (at 50.0 µM). Further, the growth inhibition in assay [3] (setting [7]) is 41% (inactive); in assay [3] (setting [8]), 74% (active); in assay [3] (at 50.0 µM) it was 3.55% (inactive); in assay [4] (setting [7]) it was 19% (inactive); in assay [4] (setting [8]), 53% (inactive); in assay [4] (at 50.0 µM), 39.4% (inactive). Besides, the growth inhibition in assay [5] (setting [7]) was 17% (inactive); in assay [5] (setting [8]), 52% (inactive); in assay [5] (at 50.0 µM), -8.85% (inactive); in assay [6] (setting [7]), 54% (inactive); in assay [6] (setting [8]), 93% (active); in assay [6] (at 50.0 µM), 79% (active).

Turning to `Cc1nc2c(Br)cc(Br)cc2c(=O)n1-c1ccccc1N`, the growth inhibition in assay [1] (setting [7]) is 19% (inactive); in assay [1] (setting [8]) it was 22% (inactive); in assay [1] (at 50.0 µM), 63% (inactive); in assay [2] (setting [7]), 15% (inactive); in assay [2] (setting [8]), 17% (inactive); in assay [2] (at 50.0 µM) it was 9.45% (inactive). In addition, the growth inhibition in assay [3] (setting [7]) was 13% (inactive); in assay [3] (setting [8]), 24% (inactive); in assay [3] (at 50.0 µM) it was 63.8% (inactive); in assay [4] (setting [7]), 18% (inactive); in assay [4] (setting [8]), 37% (inactive); in assay [4] (at 50.0 µM) it was 19.4% (inactive). The growth inhibition in assay [5] (setting [7]) was 3% (inactive); in assay [5] (setting [8]), 4% (inactive); in assay [5] (at 50.0 µM) it was 70.2% (active); in assay [6] (setting [7]), 37% (inactive); in assay [6] (setting [8]) it was 34% (inactive); in assay [6] (at 50.0 µM), 46.2% (inactive).

Consider `[C](#Cc1ccccc1)[Hg][C]#Cc1ccccc1`, for which the growth inhibition in assay [1] (setting [7]) is 65% (inactive); in assay [1] (setting [8]), 99% (active); in assay [1] (at 50.0 µM), 98.8% (active); in assay [2] (setting [7]) it was 94% (active); in assay [2] (setting [8]) it was 99% (active); in assay [2] (at 50.0 µM), 98.8% (active). Further, the growth inhibition in assay [3] (setting [7]) is 94% (active); in assay [3] (setting [8]), 100% (active); in assay [3] (at 50.0 µM) it was 99% (active); in assay [4] (setting [7]), 26% (inactive); in assay [4] (setting [8]), 99% (active); in assay [4] (at 50.0 µM), 84.9% (active). Besides, the growth inhibition is 21% (inactive) in assay [5] (setting [7]); 99% (active) in assay [5] (setting [8]); 98.3% (active) in assay [5] (at 50.0 µM); 24% (inactive) in assay [6] (setting [7]); 99% (active) in assay [6] (setting [8]); 98.8% (active) in assay [6] (at 50.0 µM).

Regarding `O=C(CCCC(=O)NNC(=O)Nc1cccc(S(=O)(=O)F)c1)NNC(=O)Nc1cccc(S(=O)(=O)F)c1`, the growth inhibition in assay [1] (setting [7]) is 1% (inactive); in assay [1] (setting [8]) it was 3% (inactive); in assay [1] (at 50.0 µM), 73.2% (active); in assay [2] (setting [7]), 11% (inactive); in assay [2] (setting [8]), 20% (inactive); in assay [2] (at 50.0 µM) it was 72.3% (active). Further, the growth inhibition in assay [3] (setting [7]) is 3% (inactive); in assay [3] (setting [8]), -19% (inactive); in assay [3] (at 50.0 µM), 80% (active); in assay [4] (setting [7]), -8% (inactive); in assay [4] (setting [8]), -8% (inactive); in assay [4] (at 50.0 µM), 52.7% (inactive). Besides, the growth inhibition in assay [5] (setting [7]) was -6% (inactive); in assay [5] (setting [8]), -1% (inactive); in assay [5] (at 50.0 µM), 84.3% (active); in assay [6] (setting [7]), 9% (inactive); in assay [6] (setting [8]) it was 33% (inactive); in assay [6] (at 50.0 µM) it was 72.8% (active).

`C=C(CC(=O)O)C(=O)O` (tested in a mixture with another compound): the growth inhibition is -1% (inactive) in assay [1] (setting [7]); 0% (inactive) in assay [1] (setting [8]); -3.6% (inactive) and 99.4% (active) in assay [1] (at 50.0 µM); 8% (inactive) in assay [2] (setting [7]); 0% (inactive) in assay [2] (setting [8]); 28% (inactive) and 99.5% (active) in assay [2] (at 50.0 µM). In addition, the growth inhibition in assay [3] (setting [7]) was -1% (inactive); in assay [3] (setting [8]), -1% (inactive); in assay [3] (at 50.0 µM), -21.9% (inactive) and 98.8% (active); in assay [4] (setting [7]), 0% (inactive); in assay [4] (setting [8]) it was -2% (inactive); in assay [4] (at 50.0 µM), 39% (inactive) and 99.6% (active). Besides, the growth inhibition in assay [5] (setting [7]) was -3% (inactive); in assay [5] (setting [8]), -4% (inactive); in assay [5] (at 50.0 µM), -3.25% (inactive) and 99% (active); in assay [6] (setting [7]) it was 0% (inactive); in assay [6] (setting [8]), -1% (inactive); in assay [6] (at 50.0 µM), 18.6% (inactive) and 99.2% (active).
